Methyltransferases – Primary Screen for Target Class Profiling of Small Molecule Inhibitors of Methyltransferases. 3.9% of 25,000 active. calls only at 40 µM. purified enzyme, MTase-Glo SAH luminescence; stronger effect = lower value; call rule not given here
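Each enzyme was assayed with SAM and its substrate. SAH formation detected by MTase-Glo luminescence; single-point 40 uM screen[…].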
An asterisk follows results filed as active; i = inactive; + = active, no number. This excerpt belongs to a sample that is enriched for hits. % is set by controls: 0 for no effect and ±100 for the full control effect.

SMILES	Methyltransferases
CC(=O)O[C@H]1[C@H](OC(=O)C(C)C)[C@]2(C)OC3(CC[C@]2(C)[C@H]2CCC[C@]4(CO4)[C@]12C)COC(=O)C3 (stereo not given in full)	i
Cc1c(CN2CCN(S(C)(=O)=O)CC2)sc2c(N3CCOCC3)nc(-c3cnc(N)nc3)nc12	+
COc1ccc(Cn2c(=O)c3ccccc3n3c(-c4cc(Br)cs4)nnc23)cc1	i
CCCc1nc(CN(CC)C(=O)c2ccc(NC(=O)C3CCC3)cc2)no1	i
CCCN1C(=O)c2c(C(=O)NCc3cc(Br)ccc3OC)ncn2CC1(C)C(=O)NCCC(C)C (stereo not given)	i
CCC(C)NC(=O)c1ccc2c(=O)n(CCC(C)C)c3nn(Cc4ccccc4Cl)c(=O)n3c2c1 (stereo not given)	i
CCCn1c(=O)c2cc(F)ccc2n2c(SCC(=O)Nc3ccccc3C)nnc12	i
COc1ccc2cc3n(c2c1)CC(C)(C(=O)NC1CCCC1)N(Cc1ccc(F)cc1)C3=O (stereo not given)	i
CCOc1ccc(CCN2C(=O)c3c(C(=O)OC)ncn3CC2(C)C(=O)NC2CCCCC2)cc1 (stereo not given)	i
CC1CCN(S(=O)(=O)c2ccc3c(ccn3CC(=O)NCCc3ccccc3Cl)c2)CC1	i
COc1ccc(S(=O)(=O)Nc2nc(-c3cccc([N+](=O)[O-])c3)cs2)cc1OC	i
Oc1ccc([C@@H]2Oc3ccc(O)cc3[C@@H]3CCC[C@@H]32)cc1	i
CCOCCCN1C(=O)c2cc3sccc3n2CC1(C)C(=O)NC1CCCCCC1 (stereo not given)	i
CC1(C(=O)NCc2ccccc2)Cn2c(cc3ccccc32)C(=O)N1C1CCCCC1 (stereo not given)	i
COc1cc(/C=C/C(=O)OC2CC(C)=C(C(=O)O)/C2=C/CO[C@@H]2O[C@H](CO)[C@@H](O)[C@H](O)[C@H]2O)ccc1O (stereo not given in full)	i
COc1ccc(Cn2c(=O)c3ccccc3n3c(-c4ccc(OC)cc4O)nnc23)cc1	i
CCOC(=O)c1cccc(NS(=O)(=O)c2ccc3c(c2)NC(=O)CC(=O)N3)c1	i
O=C1Cc2c([nH]c3ccc(Br)cc23)-c2ncccc2N1	+
Cc1c(Cl)cccc1N1C(=O)c2cc3sccc3n2CC1(C)C(=O)NC1CCCC(C)C1C (stereo not given)	i
COc1cccc(CN2CC(Oc3ccccc3C(=O)NC3CC3)C2)c1	i
Cc1ccc(Cn2c(=O)c3ccccc3n3c(=O)n(CC(=O)Nc4ccc(C)cc4Cl)nc23)cc1	i
O=C1NC(=O)C(c2cnc3ccccn23)=C1c1cn2c3c(cc(F)cc13)CN(C(=O)N1CCCCC1)CC2	+
CC(C)CNC(=O)c1ccc2c(=O)n(C(C)C)c3nn(CC(=O)NC4CCCCC4)c(=O)n3c2c1	i
CC(C)CCN1C(=O)c2c(-n3cccc3)c3cc(F)ccc3n2CC1(C)C(=O)NC1CCCCCC1 (stereo not given)	i
O=C(Cn1ccc2cc(S(=O)(=O)N3CCCC3)ccc21)NC1CCCc2ccccc21 (stereo not given)	i
SMILES	Methyltransferases
CN(C)C/C=C/C(=O)Nc1cccc(C(=O)Nc2cccc(Nc3ncc(Cl)c(-c4c[nH]c5ccccc45)n3)c2)c1	+
CC1C(OC(=O)c2ccccc2)C(O)C2C(C(=O)O)=COC(OC3OC(CO)C(O)C(O)C3O)C12 (stereo not given)	i
CN1CCN(Cc2ccc(NC(=O)Nc3ccc(Oc4cc(NC(=O)C5CC5)ncn4)cc3)cc2C(F)(F)F)CC1	+
CC1(C)CC[C@]2(C(=O)O)CC[C@]3(C)C(=CCC4[C@@]5(C)C[C@@H](O)[C@H](O)[C@@](C)(CO)C5CC[C@]43C)C2C1 (stereo not given in full)	i
CCc1c(-c2ccccc2)c(-c2ccccc2)nn1-c1ccccc1-c1cccc(OCC(=O)O)c1	+
COc1cc2c(NC3CCN(C(C)C)CC3)nc(N3CCC(F)(F)CC3)nc2cc1OCCCN1CCCC1	+
CCCn1c(=O)c2ccc(C(=O)NCC(C)C)cc2n2c(=O)n(CC(=O)Nc3cc(C)cc(C)c3)nc12	i
NC(Cc1cccc(-c2ccccc2CP(=O)(O)O)c1)C(=O)O (stereo not given)	i
CCc1ccc(NC(=O)Cn2nc3n(Cc4ccccc4)c(=O)c4ccccc4n3c2=O)cc1	i
O=C(CSc1nnc2n(Cc3ccccc3)c(=O)c3ccccc3n12)Nc1cccc(F)c1	i
Cc1cnc(CC2CCCN(S(=O)(=O)c3ccccc3)C2)n1CC1CC1 (stereo not given)	i
C[C@H](/C=C/[C@@]1(O)[C@H](C)CC(=O)CC1(C)C)O[C@@H]1O[C@H](CO[C@@H]2OC[C@@H](O)[C@H](O)[C@H]2O)[C@@H](O)[C@H](O)[C@H]1O	i
CN(CCc1ccc(Nc2ncc(-c3cccnc3)s2)cc1)Cc1ccccc1	+
O=C(CSc1nnc2n(Cc3ccccc3)c(=O)c3ccccc3n12)Nc1ccc(Cl)cc1	i
O=C(Nc1ccc(F)c(Cl)c1)N1CCn2cccc2C1Cc1ccccc1 (stereo not given)	+
C[C@]12CC[C@@H]3c4ccc(OC(=O)c5ccccc5)cc4CC[C@H]3[C@@H]1CC[C@@H]2O	i
Cc1ccc(C(C)C)c(O[C@@H]2O[C@H](CO)[C@@H](O)[C@H](O)[C@H]2O)c1	i
CCOC(=O)c1cccc(Nc2cc(C)nc3ccc(C)cc23)c1	+
COC(=O)c1cc2n(n1)CC(C)(C(=O)NC1CCC(C)CC1)N(Cc1cccc(C)c1)C2=O (stereo not given)	i
CC1(C(=O)NC2CCCC2)Cn2c(nc3ccccc32)C(=O)N1Cc1cccs1 (stereo not given)	i
O=C(NCc1cccc(Cl)c1)c1ccc2oc(-c3cccnc3)nc2c1	i
Cc1ccc(C(=O)Nc2ccc(S(=O)(=O)O)c3cc(S(=O)(=O)O)cc(S(=O)(=O)O)c23)cc1NC(=O)c1cccc(NC(=O)Nc2cccc(C(=O)Nc3cc(C(=O)Nc4ccc(S(=O)(=O)O)c5cc(S(=O)(=O)O)cc(S(=O)(=O)O)c45)ccc3C)c2)c1	+
CCOc1ccc(N2C(=O)CSc3c(c4ccccc4n3C)C2C(=O)NCCCOC(C)C)cc1 (stereo not given)	i
O=S(=O)(c1ccccc1)c1nnn2c1nc(N1CCN(Cc3ccccc3)CC1)c1ccccc12	i
Cc1ccc(Nc2ccn3c(=O)n(CC(=O)Nc4cc(F)ccc4C)nc3n2)cc1	i
CCCCNc1ncc(-c2ccc(CN3CCOCC3)cn2)c(NC2CCC(O)CC2)n1 (stereo not given)	i
CS(=O)(=O)NC1CCN(c2cc(C3CC(N)C3)nc(N)n2)CC1 (stereo not given)	i
CCOC(=O)C1CCN(C(=O)CNS(=O)(=O)c2ccc3nc(C)sc3c2)CC1	i
